Where “and” joins values, the source holds several entries; their conditions need not be identical. Equal values may be shown once. Results filed as inconclusive are left out. Entries that show only a call come without a potency. Calls of active or inactive are those of the source. The call rests on the fitted dose curve; in most records, active means well fitted cell-killing curve with a large enough effect in the repeat runs; inconclusive means weak or mixed curves; inactive means flat fitted curve, though single readings scatter.
Experiment: qHTS RealTime-Glo MT Cell Viability Assay in HepG2 cells - 16 hour (AID 1224885); further: nearly all actives have a fitted effect of over 50% in size
Details: RealTime-Glo luminescence; series mostly up to 76.8 µM
Excerpt: U.S. Tox21 Program National Center for Advancing Translational Sciences [NCATS] NIH Chemical Genomics Center [NCGC] U.S. Environmental Protection Agency [EPA] National Institutes of Environmental Health Sciences [NIEHS] National Toxicology Program [NTP] U.S. Food and Drug Administration [FDA] Tox21 Assay Overview: Measure of cell viability is critical in the cell-base assay. Analysis of cell viability is necessary for the characterization of cell responses to cytotoxic drugs and environmental stress. A RealTime-Glo MT Cell Viability Assay to monitor cell viability in real time of continues cell culture during 40 hours of compound treatment was used to screen Tox21 10K library compounds in HepG2 cells. The RealTime-Glo MT Cell Viability Assay is a nonlytic, homogeneous, bioluminescent method to measure cell viability in real time using a simple, plate-based method. The assay involves adding NanoLuc luciferase and a cell-permeant prosubstrate to cells in culture. Viable cells reduce the proprietary prosubstrate to generate a substrate for NanoLuc luciferase. This substrate diffuses from cells into the surrounding culture medium, where it is rapidly used by the NanoLuc Enzyme to produce a luminescent signal. The signal correlates with the number of viable cells, making the assay well suited for cytotoxicity studies.
Tox21 Assay Protocol Summary: The mixture of HepG2 cell suspension and reagents were dispensed at 600cells/6 ul/well in 1536-well tissue culture treated black solid bottom plates using a Multidrop dispenser. After the assay plates were incubated at a 37 C/5% CO2 incubator for 5 hours, 23 nL of compounds dissolved in DMSO, positive and negative controls was transferred to the assay plate by a pintool work station. The plates were incubated at 37 C for 40 hours. The luminescence intensity were measured at 0h, 8h, 16h, 24h, 32h and 40h time points using ViewLux plate reader during compound treatment.
In the case of `COc1ccc(OC(F)(F)F)cc1CN[C@H]1CCCN[C@H]1c1ccccc1`, the Potency is reported as 54.9 µM (active). With `O=CC(=O)c1ccccc1` the Potency was “inactive”. With `CN1CCc2cccc3c2[C@H]1Cc1ccc(O)c(O)c1-3` the Potency was 49.5 µM (active) and 18.3 µM (active) and 23.9 µM (active). For `CN[C@H]1CC[C@@H](c2ccc(Cl)c(Cl)c2)c2ccccc21`, the Potency was 23.9 µM (active). For `CCCCCCCCCCCC[N+](C)(C)Cc1ccccc1`, the Potency was 21.5 µM (active) and 23.8 µM (active) and 12 µM (active). For `NC1CCCCC1`, the Potency was “inactive”. With `Cc1cc(C)nc(NS(=O)(=O)c2ccc(N)cc2)n1` the Potency was “inactive”. In the case of `C/C=C/C=C/C(=O)O`, the Potency is reported as “inactive”. For `CCCC[P+](CCCC)(CCCC)CCCC`, the Potency was “inactive”. For `Nc1c2c(nc3ccccc13)CCCC2`, the Potency was “inactive”. For `NS(=O)(=O)O`, the Potency was “inactive”. For `C=CCc1ccc(O)c(OC)c1`, the Potency was “inactive”. With `CCc1nc(N)nc(N)c1-c1ccc(Cl)cc1` the Potency was “inactive”. With `CCCCNC(=O)NS(=O)(=O)c1ccc(C)cc1` the Potency was “inactive”. In the case of `Cc1c(C(=O)O)c(O)cc2c1C(=O)c1c(O)c([C@@H]3O[C@H](CO)[C@@H](O)[C@H](O)[C@H]3O)c(O)c(O)c1C2=O`, the Potency is reported as “inactive”. In the case of `CN(C)C(=S)SC(=S)N(C)C`, the Potency is reported as 2.75 µM (active). For `Nc1ccc([N+](=O)[O-])cc1O`, the Potency was “inactive”. In the case of `CN(C)C(=O)Nc1ccc(Cl)c(Cl)c1`, the Potency is reported as “inactive”. With `CN(N=O)C(=O)N[C@@H]1[C@@H](O)[C@H](O)[C@@H](CO)O[C@@H]1O` the Potency was “inactive”. For `OC[C@H]1O[C@H](O[C@]2(CCl)O[C@H](CCl)[C@@H](O)[C@@H]2O)[C@H](O)[C@@H](O)[C@H]1Cl`, the Potency was “inactive”. For `CCOC(N)=O`, the Potency was “inactive”. For `CN(C)CCOC(C)(c1ccccc1)c1ccccn1` (stereo not given), the Potency was “inactive”. With `O=C1c2c(O)cccc2Cc2cccc(O)c21` the Potency was “inactive”. For `Cc1ncc([N+](=O)[O-])n1CCO`, the Potency was “inactive”. For `O=C1NC(=O)C(c2ccccc2)(c2ccccc2)N1`, the Potency was “inactive”. With `C=C(C)C(=O)OCC(C)O` (stereo not given) the Potency was “inactive”. In the case of `CC(O)(P(=O)(O)O)P(=O)(O)O`, the Potency is reported as “inactive”. With `COc1ccc2cc(S(=O)(=O)N[C@H](CC(=O)N[C@H](Cc3ccc(CN4[C@H](C)CCC[C@@H]4C)cc3)C(=O)N(C)C(C)C)c3ccc4c(c3)OCO4)ccc2c1` the Potency was 52 µM (active). In the case of `CC(C)NCC(O)c1ccc(O)c(O)c1` (stereo not given), the Potency is reported as “inactive”. In the case of `CCN(CC)C(=O)c1cccc(C)c1`, the Potency is reported as “inactive”. With `CC/C(=C(\c1ccccc1)c1ccc(OCCN(C)C)cc1)c1ccccc1` the Potency was 43.6 µM (active) [middle of 5 runs]. For `CCCCCCCC(=O)OCC(COC(=O)CCCCCCC)OC(=O)CCCCCCC`, the Potency was “inactive”. In the case of `CCCCC1(COC(=O)CCC(=O)O)C(=O)N(c2ccccc2)N(c2ccccc2)C1=O`, the Potency is reported as “inactive”. In the case of `Oc1ccccc1`, the Potency is reported as “inactive”. For `CCN(Cc1c(F)cccc1Cl)c1c([N+](=O)[O-])cc(C(F)(F)F)cc1[N+](=O)[O-]`, the Potency was “inactive”. With `CN(C)CCOC(c1ccccc1)c1ccccc1` the Potency was “inactive”. With `COc1ccc2c(c1)c(CC(=O)O)c(C)n2C(=O)c1ccc(Cl)cc1` the Potency was “inactive”. For `Cn1c(=O)c2c(ncn2C)n(C)c1=O`, the Potency was “inactive”. With `Cc1ccc(S(=O)(=O)O)cc1` the Potency was “inactive”. With `O=c1[nH]cc(F)c(=O)[nH]1` the Potency was “inactive”.

— PubChem BioAssay (Tox21)
Potency means the concentration at half of the fitted maximal effect.
